# ± gives the standard deviation of the averaged measurements. In all, about 33,000 sequences were measured (“E-score (rank enrichment, -0.5 to 0.5)”: median about -0.0043, highest 2% from about 0.24 on). The sample holds the highest values, similar sequences and a random draw of the others, so the mix is not that of the screen.
# Test system: 2Sp-muMax20 (muMax20 with two 2,6-bis(methyl)pyridine Cys staples)
# Assay: PBM 8-mer E-score (E-score (rank enrichment, -0.5 to 0.5)); higher = stronger preferential binding
# Method: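 Protein binding microarray (universal PBM chip covering all 10-mers in fixed probe flanks) with chemically synthesized human Max(13-93) bHLH-LZ analogs (not full-length Max) bearing noncanonical residues (hArg, Tha, Aib, Nle at 65) and aromatic Cys staples. Read-out per 8-mer (and its reverse complement): E-score (rank-based enrichment, -0.5 to 0.5) and Z-score of median probe intensity.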
row,Sequence,PBM 8-mer E-score
1,ATATTTAC,0.159 ± 0.032
2,CGACCATC,-0.0509 ± 0.089
3,GCAACGTA,-0.119 ± 0.038
4,CGGTAACC,-0.288 ± 0.086
5,ACAGGCCC,-0.0606 ± 0.0054
6,AGCCCACC,-0.0175 ± 0.041
7,GACATGAC,0.00058 ± 0.047
8,AAACATAG,0.0784 ± 0.084
9,CCCCCATA,0.0149 ± 0.042
10,AGCACATC,0.0563 ± 0.062
11,CCCCACGC,0.095 ± 0.036
12,ACATGTGC,0.283 ± 0.052
13,TCCCTCCA,-0.114 ± 0.086
14,AATGGGTC,-0.00791 ± 0.0086
15,GCCCGCCA,-0.0439 ± 0.026
16,CTATAAAC,0.0618 ± 0.024
17,TCCGAAAA,-0.0537 ± 0.063
18,CCATATGC,0.134 ± 0.054
19,GTACTGAA,0.149 ± 0.041
20,TCCTTTAA,0.0188 ± 0.023
21,CCCGCCCA,0.396 ± 0.012
22,CCCCGAAG,-0.126 ± 0.04
23,AGAATGCA,0.0925 ± 0.055
24,ATGCGCAG,0.0186 ± 0.025
25,ATAATTAA,0.183 ± 0.096

row,Sequence,PBM 8-mer E-score
1,TGTTAACA,0.2746 ± 0.0014
2,ATCTTATC,0.0505 ± 0.042
3,CAAAACCA,0.218 ± 0.056
4,GCCAGTAA,-0.116 ± 0.011
5,ATGCATAC,0.258 ± 0.12
6,ACTGAACT,0.049 ± 0.03
7,CACACGTA,0.0876 ± 0.11
8,GTATTAGA,0.182 ± 0.073
9,ACTGACTA,-0.00544 ± 0.014
10,AATATAAT,0.22 ± 0.015
11,GCCCCACC,0.237 ± 0.039
12,CATGCGTA,0.291 ± 0.02
13,ATACATTG,0.106 ± 0.029
14,GCGAGGGA,0.0348 ± 0.068
15,GCGACCCA,-0.125 ± 0.0022
16,GCAAATCC,-0.0919 ± 0.086
17,TAAATAGA,0.000425 ± 0.01
18,CACAGAGC,-0.0473 ± 0.035
19,GGAGCAAA,0.0658 ± 0.024
20,CATGTTTA,0.24 ± 0.056
21,TATATATA,0.315 ± 0.019
22,ACTGAGAT,0.0783 ± 0.12
23,CCCCAGTC,0.0489 ± 0.031
24,CCTGCCCG,-0.0476 ± 0.0022
25,TCACCACA,0.209 ± 0.055

row,Sequence,PBM 8-mer E-score
1,CCGATCGC,0.00661 ± 0.018
2,AGCACATA,0.0303 ± 0.1
3,CGCACGCC,-0.0203 ± 0.1
4,TCCACCCA,0.00246 ± 0.039
5,GTTCCTCA,-0.0919 ± 0.021
6,ATAATACA,0.271 ± 0.0055
7,ATTCCACC,0.0112 ± 0.074
8,ATATATCG,0.0892 ± 0.031
9,CGGTGTGC,-0.209 ± 0.041
10,AGGAGAGA,-0.134 ± 0.081
11,AGACAATC,0.0678 ± 0.067
12,CTCATGAC,0.0229 ± 0.022
13,TCGATACA,0.197 ± 0.0083
14,TGTTTTAA,0.0917 ± 0.0018
15,CAGCATGG,0.258 ± 0.074
16,CTAACCAC,-0.0501 ± 0.043
17,GCATAATA,0.2429 ± 0.0015
18,CATAATAA,0.0619 ± 0.015
19,AAAAATAT,0.244 ± 0.024
20,CTATGTGA,0.148 ± 0.044
21,CGTTATGC,0.177 ± 0.027
22,AAATTATG,0.134 ± 0.036
23,CCTCGCGC,-0.0606 ± 0.077
24,TCATACGA,0.214 ± 0.047
25,GACCCATA,0.188 ± 0.032

row,Sequence,PBM 8-mer E-score
1,ACGTTATG,0.284 ± 0.0056
2,ATCCCCTA,0.282 ± 0.019
3,GGTTACTA,-0.067 ± 0.092
4,CCTATCCC,0.0952 ± 0.097
5,GCTAGTCA,0.103 ± 0.052
6,ACACGTGG,0.3868 ± 0.00064
7,AGCACATG,0.263 ± 0.026
8,AACCCCCA,-0.297 ± 0.061
9,ATGGATGC,0.0345 ± 0.13
10,ATCGATCA,0.0704 ± 0.044
11,AGACATAG,0.0229 ± 0.087
12,AATGATAC,0.193 ± 0.13
13,AGAATTTC,-0.0921 ± 0.041
14,AAGCTGCT,-0.0983 ± 0.048
15,TGATATAA,0.232 ± 0.064
16,ACGTGGAA,0.188 ± 0.014
17,CATCACAC,0.118 ± 0.035
18,GGTGGGTA,0.249 ± 0.035
19,CTTAACTA,0.092 ± 0.0028
20,AAGCGCTA,0.0638 ± 0.1
21,TCGGAGAA,-0.136 ± 0.017
22,ATACATAT,0.258 ± 0.0069
23,AAATGTAT,0.0866 ± 0.053
24,ATCAATTA,0.28 ± 0.041
25,CAGCAACG,-0.129 ± 0.075

row,Sequence,PBM 8-mer E-score
1,TTATTGAA,0.3 ± 0.049
2,CCAAGGGG,-0.104 ± 0.046
3,CAGAGGTC,-0.182 ± 0.051
4,CTACATAA,0.122 ± 0.021
5,CGTGGGTA,0.0577 ± 0.045
6,ATGTAAAA,0.274 ± 0.016
7,ATAATAAT,0.14 ± 0.084
8,GAGGTCCC,-0.243 ± 0.0028
9,GATACGGC,-0.079 ± 0.018
10,ATGATGTA,0.131 ± 0.049
11,ACATATGG,0.0892 ± 0.04
12,ACGTATAA,0.125 ± 0.024
13,ACGCGAAT,0.0678 ± 0.068
14,AAAAAACT,0.0474 ± 0.0053
15,AACGTGCG,0.129 ± 0.11
16,AAAAGGTG,-0.103 ± 0.028
17,CCCCTTTA,0.1759 ± 0.0016
18,AAGGCGTG,-0.0484 ± 0.012
19,GCACAATA,-0.00579 ± 0.025
20,AGCCTAAT,0.0715 ± 0.12
21,ATGCGTAG,0.259 ± 0.071
22,CGAGCGAA,0.0234 ± 0.064
23,ATAATGTC,0.0928 ± 0.013
24,CACTGTGC,-0.123 ± 0.011
25,TAACGAAA,0.0771 ± 0.12

row,Sequence,PBM 8-mer E-score
1,AAATGATT,-0.0058 ± 0.064
2,ACCTCCCC,0.0632 ± 0.019
3,CAATAATA,0.247 ± 0.045
4,CACATATA,0.328 ± 0.021
5,AAGCCATT,-0.0452 ± 0.016
6,GCATGCGC,0.164 ± 0.06
7,TCTATAAA,0.213 ± 0.036
8,CCGATAAG,-0.181 ± 0.034
9,ATACGCAA,0.308 ± 0.062
10,GCAACCGA,-0.233 ± 0.078
11,CCATCGAC,-0.131 ± 0.028
12,AATAGTAA,0.238 ± 0.06
13,AAATCCCG,0.1036 ± 0.0009
14,GATCACAC,0.153 ± 0.019
15,AGATTATG,-0.00069 ± 0.061
16,CTTATAAG,0.0331 ± 0.11
17,CTTTAATA,0.207 ± 0.016
18,CCTCAAAG,-0.168 ± 0.0062
19,ACACAGAA,0.0709 ± 0.022
20,ATTAAATA,0.0773 ± 0.0041
21,TTAACTAA,0.248 ± 0.0099
22,CCATATAA,0.0911 ± 0.065
23,CATAGCAA,0.199 ± 0.072
24,GTGTTAAC,-0.0129 ± 0.032
25,AGTGGGGG,-0.0461 ± 0.0062

row,Sequence,PBM 8-mer E-score
1,CACGGATC,-0.305 ± 0.0061
2,GTGTGGAA,0.118 ± 0.01
3,AACTATTG,0.24 ± 0.051
4,AGAGCCCG,-0.276 ± 0.012
5,ATATTATG,0.274 ± 0.083
6,GTGTCATA,0.248 ± 0.042
7,GACGTGAC,0.0337 ± 0.019
8,GTATGATA,0.342 ± 0.008
9,GGATATTA,0.161 ± 0.084
10,TCACGTAA,-0.0172 ± 0.028
11,CTCCCCTA,0.106 ± 0.087
12,AAAATGCA,0.145 ± 0.012
13,AACTTCAA,0.0284 ± 0.018
14,CACGTGAG,0.255 ± 0.005
15,ACCCACGA,-0.0222 ± 0.03
16,GATTCAAA,0.0206 ± 0.051
17,TATGGGGA,0.283 ± 0.028
18,AAATACGT,0.112 ± 0.06
19,AATCGATA,0.122 ± 0.028
20,CAAAATTA,0.15 ± 0.063
21,GCGAGGTA,-0.144 ± 0.19
22,GACGTGTA,-0.0461 ± 0.043
